# Measurements as given in PubChem BioAssay (NCI).
# This is part of a sample that, as a whole, favours compounds with a hit. Of some 83,000 tested, about 20% had one in any assay.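 The test compound was applied at a single concentration to cells in 96-well plates for 48 hours, and percent growth was recorded.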 A number with no mark means an inactive call. The source made the active and inactive calls. Rule for the calls: active = growth percent below 10; inactive = the rest.
# Tests used:
# Test in all cases: NCI-60 one-dose screen, 48 h (100 = growth as untreated, 0 = no growth, -100 = all killed)
# [1] = system: EKVX NSCLC; conditions: 10 µM unless noted
# [2] = system: SN12C renal; conditions: 10 µM unless noted
# [3] = system: UO-31 renal; conditions: 10 µM unless noted
# [4] = system: TK-10 renal; conditions: 10 µM unless noted
# [5] = system: ACHN renal; conditions: 10 µM unless noted
# [6] = system: A498 renal; conditions: 10 µM unless noted
# [7] = system: CCRF-CEM leukemia; conditions: 10 µM unless noted
# [8] = system: RPMI-8226 leukemia; conditions: 10 µM unless noted
# [9] = system: OVCAR-8 ovarian; conditions: 10 µM unless noted
# [10] = system: OVCAR-5 ovarian; conditions: 10 µM unless noted
# [11] = system: OVCAR-4 ovarian; conditions: 10 µM unless noted
# [12] = system: SK-OV-3 ovarian; conditions: 10 µM unless noted
# [13] = system: IGROV1 ovarian; conditions: 10 µM unless noted
# [14] = system: HS 578T breast; conditions: 10 µM unless noted
# [15] = system: NCI/ADR-RES ovarian; conditions: 10 µM unless noted
# [16] = system: CAKI-1 renal; conditions: 10 µM
# [17] = system: MOLT-4 leukemia; conditions: 10 µM unless noted
# [18] = system: SR leukemia; conditions: 10 µM unless noted
SMILES,growth [1] [%],growth [2] [%],growth [3] [%],growth [4] [%],growth [5] [%],growth [6] [%],growth [7] [%],growth [8],growth [9],growth [10] [%],growth [11] [%],growth [12] [%],growth [13] [%],growth [14],growth [15] [%],growth [16],growth [17],growth [18]
CS(=O)(=O)c1nccc(-c2c(-c3ccc(F)c(OCCc4ccccc4)c3)nc3sccn23)n1,59.5,83.7,85.5,100,90,90.4,84.2,54.7%,87.5%,100,98.4,121,59.3,113%,95.9,–,–,–
Cc1cn(-c2cc(NC(=O)c3cncc(C#Cc4cnc5ccc(O[C@H]6CCOC6)nn45)c3)cc(C(F)(F)F)c2)cn1,89.9,72,55.7,133,87.7,–,–,85.4%,92.6%,80.3,–,119,65.3,73.7%,101,88.5%,88.9%,47.8%
C/C(=N\NC(=S)Nc1ccc(Br)cc1)c1cc2ccccc2oc1=O,40.6,35.2,19.5,42.4,14.9,–,12.5,16.3%,5.84% (active),41.3,28.2,26.1,24.6,20.5%,11.4,9.07% (active),18.1%,0.863% (active)
Cc1cn(-c2cc(NC(=O)c3cncc(C#Cc4cnc5ccc(OCCCS(C)(=O)=O)nn45)c3)cc(C(F)(F)F)c2)cn1,16,16.7,38.3,33.8,56.2,–,–,39.5%,15.4%,22.6,58.4,104,14.4,-3.18% (active),89.6,37.4%,9.79% (active),2.78% (active)
Cc1cc(=O)n2nc(-c3cn(C)c4ccc(Cl)cc34)sc2n1,89.5,91.6,87.1,138,89.8,–,88.3,94.5%,–,93.8,93.7,84.3,83.7,83.9%,93.2,–,86.6%,93%
COc1cc(-c2nc(SCc3ccc(C)cc3)[nH]c(=O)c2C#N)ccc1OCc1ccccc1,107,116,91.8,101,105,–,116,105%,101%,105,98.1,108,116,107%,103,95.2%,129%,125%
Cc1ccccc1NC1CC(=O)N(c2ccc(Cl)cc2Cl)C1=O (configuration not stated),96.7,103,92.3,99.3,104,–,112,102%,103%,107,97.5,108,–,99.6%,99.9,89.9%,117%,102%
Cc1ccc(NC(=O)N[C@@H](Cc2cc(F)cc(F)c2)C(=O)NC2C(=O)N3CCC[C@H]3C(=O)N3CCCC[C@H]3C(=O)N[C@@H](C)C(=O)N3C[C@H](C)C[C@H]3C(=O)O[C@H]2C)c(F)c1 (some centres not stated),29.5,23.5,30.2,53.9,32.1,–,–,11.6%,21.6%,36.3,23.9,23.9,47.5,28.9%,20.1,22.2%,40.3%,30.6%
COc1ccc(CCN2C(=O)CSC2=S)cc1OC,103,93,83,55.6,100,–,–,32.8%,98.6%,104,100,99.1,–,104%,101,84.6%,88.7%,64.6%
C=CCn1c(SCC(=O)Nc2cccc(C(=O)/C=C/c3ccccc3)c2)nc2ccccc2c1=O,99.3,91.1,67.4,116,93.9,92.9,72.1,2.15% (active),83.3%,101,88,122,87.6,99.2%,87.1,–,–,–
